From PubChem BioAssay (NCI)
This is part of a sample that, as a whole, favours compounds with a hit. Of some 83,000 tested, about 20% had one in any assay.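 The endpoint reported here, percent growth, reads 100 for growth as untreated, 0 for no net growth and -100 for all cells dead.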 Unmarked numbers belong to inactive results. Activity calls are given as the source filed them. How the source made its calls: active means growth percent below 10; inactive means the rest.

Each compound was assayed on T-47D breast (assay: NCI-60 one-dose screen, 48 h (100 = growth as untreated, 0 = no growth, -100 = all killed)). Settings: 10 µM unless noted.
For `O=CC1(C2(C=O)c3ccccc3-c3ccccc32)c2ccccc2-c2ccccc21`, the growth was -51% (active). Work on `N#Cc1c(-c2cccs2)cc(-c2cccnc2)[nH]c1=O` yielded a growth of 103%. In the case of `CCOC(=O)c1cnc2ccccc2c1Cl`, the growth was 102%. Work on `Cn1cccc1C(=O)C1C(c2cccc([N+](=O)[O-])c2)C2C3CCCCC3CN2C12C(=O)Nc1ccc(Cl)cc12` (stereo not given) yielded a growth of 36.7%. For `Cc1ccccc1/C=C1\CN(C(=O)OC(C)(C)C)C/C(=C\c2ccccc2C)C1=O`, the growth was 51.8%. `Cc1ccc(-c2cc(-c3ccc(Cl)cc3)nc(NC(=O)c3cccnc3)n2)cc1` showed a growth of 96.3%. `O=c1c2cc(-c3ccccc3)sc2nc2sc(-c3ccccc3)nn12` gave a growth of 99.3%. In the case of `COc1ccc2nc(NC(=O)CSc3nnc4n3S(=O)(=O)c3ccccc3N4C)sc2c1`, the growth was 99.2%. In the case of `Cc1ccc(/C=C2\CN(C(=O)OC(C)(C)C)C/C(=C\c3ccc(C)cc3)C2=O)cc1`, the growth was 61.1%. For `O=C(Nn1c2c(sc1=Nc1ccccc1)C(=O)c1ccccc1C2=O)c1cc2ccc1CCc1ccc(cc1)CC2`, the growth was 71.1%. `O=C1Nc2ccc(I)cc2C1=O` showed a growth of 106%. `Fc1ccc2[nH]cc(-c3nonc3-c3c[nH]c4ccc(Br)cc34)c2c1` was tested, and the growth was 3.33% (active). For `O=C(/C=C/c1ccc(Cl)cc1)c1cccc(Nc2nc(Nc3ccccc3)nc(Nc3ccccc3)n2)c1`, the growth was 55.6%. With `O=[N+]([O-])c1ccc(S(=O)(=O)N2CCN(C3=NS(=O)(=O)c4ccccc4N3c3ccccc3)CC2)cc1` the growth was 115%. `Oc1ccc(CCn2c(O)c(/C=C3\CN=c4ccccc4=N3)sc2=S)cc1` was tested, and the growth was 39.8%. `CCOC(=O)/C=C1\S/C(=N\Nc2cc(=O)[nH]c3ccc(Cl)cc23)N(c2ccccc2)C1=O` showed a growth of 66.8%. Work on `CCOC(=O)c1cn2ncnc(Oc3ccc(NC(=O)NC4CCCCC4)c(Cl)c3)c2c1C` yielded a growth of 85%. For `Fc1cc2c(cc1Cl)N(c1ncnc3ccc(-c4cnc5[nH]ncc5c4)cc13)CC2`, the growth was 17.8%. In the case of `CC1=C(Nc2ccc(N3CCN(C)CC3)cc2)C(=O)c2cncnc2C1=O`, the growth was -44.2% (active). For `COc1ccc(C(=O)Nc2ncc(Cc3ccc(F)cc3)s2)cc1`, the growth was 33.6%. For `Cc1ccc(CNc2ccc(Cl)cc2NCc2ccc(C)c(O)c2)cc1O`, the growth was 11.3%. In the case of `COc1cc(NC(C)CCCNC(C)C)c2ncccc2c1OC` (stereo not given), the growth was 31.6%. Work on `Cc1ccc(NC(=S)NNC(=S)NNc2ccccc2)cc1C` yielded a growth of 98.1%. Work on `COc1ccc(/C=N/C2=C(C#N)C(c3cccc(Cl)c3)c3c(ccc4ccccc34)O2)cc1` (stereo not given) yielded a growth of 36.7%. Compound `C#CCOc1ccc2ncnc(Nc3cccc(NC(=O)C=C)c3)c2c1` has a growth of 70.6%. Work on `Cc1nc2c(=O)[nH]c(SCC(=O)Nc3cccc(F)c3)nc2[nH]c1=O` yielded a growth of 97.1%. With `CC1(C)c2[nH]c3ccccc3c2C[C@]2(C)[C@H]3CC=C4[C@@H]5C[C@@](C)(C(N)=O)CC[C@]5(C)CC[C@@]4(C)[C@]3(C)CC[C@@H]12` the growth was 9.07% (active). In the case of `CCOC(=O)c1cc(-c2ccc([N+](=O)[O-])cc2)n(-c2ccc(C(=O)O)c(O)c2)c1C`, the growth was 38.2%. Compound `Nc1c(C(=O)Nc2ccncc2)sc2nc3c(cc12)CCCCCC3` has a growth of 49.9%. `COc1cccc(NC(=O)Cn2cc(CN3CCN(c4ccnc5cc(Cl)ccc45)CC3)nn2)c1` showed a growth of 70.7%. For `COC(=O)c1cc(-c2ccc(OC)cc2)[nH]c1N/N=C/c1c(Cl)cccc1Cl`, the growth was 45.5%. `O=C1CC(N2C(=O)/C(=C/C(Cl)=C\c3ccc([N+](=O)[O-])cc3)SC2=S)C(=O)N1c1ccc(Cl)cc1` (stereo not given) showed a growth of 36.3%. In the case of `Clc1ccc2c(c1)N(c1ncnc3ccc(-c4cnc5[nH]ncc5c4)cc13)CC2`, the growth was 0.466% (active). Work on `O=C1Nc2ccc(Br)cc2/C1=N/c1n[nH]c(=S)s1` yielded a growth of 94.6%. For `O=C1C(Cl)=C(Oc2ccccc2)C(=O)c2ccccc21`, the growth was -0.942% (active). For `Cn1cc(-c2csc(-c3ccc(Cl)cc3)n2)c2cccnc21`, the growth was -23.5% [100 µM] (active). For `Brc1ccc2[nH]cc(-c3nonc3-c3c[nH]c4ccccc34)c2c1`, the growth was 5.65% (active). `COc1ccc(C2=Nc3c/c(=C\c4c(O)[nH]c5ccc(Cl)cc45)ccc3=N2)cc1` gave a growth of 53.7%. `CC(C)NC1CCC(Nc2ccnc3cc(Cl)ccc23)CC1` (stereo not given) was tested, and the growth was 80.3%. For `Cc1cc(=O)[nH]c2c(C#N)cnn12`, the growth was 99.6%.
